Screening results: PubChem BioAssay, National Center for Advancing Translational Sciences (NCATS)
This is a sample that favours compounds with a hit; in the whole collection about 1.3% have one here.
gsp agonist: qHTS for Agonist of gsp, the Etiologic Mutation Responsible for Fibrous Dysplasia/McCune-Albright Syndrome: qHTS; gsp mutant cells, cAMP HTRF, 30 min; Potency, µM (titrated, usually from 76.9 µM), for inactives: at the top dose activation (cAMP increase), hits mostly activators; 0.13% of 340,000 active; AID 624287, 2012; active = well fitted activation curve with a large enough effect; inconclusive = small, poorly fitted or top-dose-only effect, or another doubt; inactive = no such curve, though single readings can be large or run the other way; cell line not stated here;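 note: phosphodiesterase inhibitor Ro 20-1724 added with compounds to block cAMP breakdown; potency is the fitted concentration of half-maximal effect; nearly all actives have a fitted effect of over 60% in size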
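Cells stably selected in G418 were plated at 2000/well, grown 16-24 hr, then given compounds in DMSO with the PDE inhibitor […] (300 uM solution added) for 30 min at 37C; cAMP was read by HTRF.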
Akt phos inh: HTS Assay for Inhibitors of Akt Phophorylation: Primary Screen. Neuro2A IGF-stimulated pAkt S473 HTRF, 20 min; active compounds read low. activity change, % for hits at 50 µM. 0.32% of 360,000 active; in the data active = activity change below about -80%; inconclusive = mostly about -51% to -80%; note: % is set by controls: 0 for no effect and ±100 for the full control effect
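Neuro2A cells in DMEM with 0.5% FBS, overnight at 37 deg C, given compound at single 50 µM final, then IGF (6 nM final) for 20 min at 37 deg C. Lysed; phospho-Akt Ser473 by HTRF after 24 h, 665/615 ratio.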
RXFP1 agonist: qHTS Assay for Agonists of the Relaxin Receptor RXFP1; Potency, µM (highest dose often 57.5 µM), for the others: top-dose activation, most hits filed as activators; 0.3% of 370,000 active; HEK293T-RXFP1 cAMP TR-FRET, 30 min; response scale: percent of porcine relaxin response, buffer zero; AID 2676, 2010; Relaxin receptor 1 (Homo sapiens), Q9HBX9; active = well fitted activation curve with a large enough effect; inconclusive = small, poorly fitted or top-dose-only effect; note: potency is the fitted concentration of half-maximal effect; % is set by controls: 0 for no effect and ±100 for the full control effect; nearly all actives have a fitted effect of over 60% in size
Target sequence (Q9HBX9 whole entry, looked up): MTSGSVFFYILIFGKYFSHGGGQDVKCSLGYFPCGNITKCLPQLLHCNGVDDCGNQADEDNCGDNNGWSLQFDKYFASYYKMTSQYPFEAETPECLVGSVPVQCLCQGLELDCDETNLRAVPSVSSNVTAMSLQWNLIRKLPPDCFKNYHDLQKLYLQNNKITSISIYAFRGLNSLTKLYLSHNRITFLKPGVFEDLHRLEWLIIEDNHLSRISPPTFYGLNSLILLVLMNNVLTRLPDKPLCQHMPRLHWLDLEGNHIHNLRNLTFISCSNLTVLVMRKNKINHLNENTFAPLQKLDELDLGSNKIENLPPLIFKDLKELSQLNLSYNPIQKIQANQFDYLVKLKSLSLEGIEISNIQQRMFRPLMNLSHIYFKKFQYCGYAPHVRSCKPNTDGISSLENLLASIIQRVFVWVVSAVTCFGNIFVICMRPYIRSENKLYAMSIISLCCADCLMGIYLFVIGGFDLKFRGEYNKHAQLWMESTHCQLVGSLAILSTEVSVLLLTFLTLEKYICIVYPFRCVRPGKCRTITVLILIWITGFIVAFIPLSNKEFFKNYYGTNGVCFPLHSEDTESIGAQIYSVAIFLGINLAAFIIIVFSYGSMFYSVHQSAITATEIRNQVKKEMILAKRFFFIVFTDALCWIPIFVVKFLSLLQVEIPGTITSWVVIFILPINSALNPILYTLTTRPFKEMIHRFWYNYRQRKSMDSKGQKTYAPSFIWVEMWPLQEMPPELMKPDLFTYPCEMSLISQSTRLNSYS
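HEK293T cells stably expressing RXFP1 were pretreated with the PDE4 inhibitor Ro 20174, exposed to compounds for 30 min at 37C, lysed, and cAMP was read by TR-FRET. Data normalized to buffer (basal) and 29 nM porcine relaxin (100%).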
gsp antag: qHTS for Antagonists of gsp, the Etiologic Mutation Responsible for Fibrous Dysplasia/McCune-Albright Syndrome: qHTS. gsp-mutant cells, cAMP HTRF, 30 min. Potency, µM (doses to about 76.9 µM), inactives show top-dose activity change, negative = inhibition, most hits filed as inhibitors. 0.4% of 340,000 active. AID 624288, 2012; calls by dose curve; cell line not stated here;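 note: intracellular cAMP measured with PDE inhibitor Ro 20-1724 present during compound exposure; potency is the fitted concentration of half-maximal effect; % is set by controls: 0 for no effect and ±100 for the full control effect; nearly all actives have a fitted effect of over 65% in size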
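G418-selected cells were plated in DMEM/10% FBS for 16-24 h at 37C, then treated with compounds plus the PDE inhibitor […] (300 uM solution added) for 30 min at 37C. Intracellular cAMP was measured by HTRF after 30 min lysis at room temperature.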
RXFP1 antag: qHTS Assay for Antagonists of the Relaxin Receptor RXFP1; 0.59% of 350,000 active; activity change, negative = inhibition, % at 57.5 µM; HEK293-RXFP1, relaxin-stimulated cAMP HTRF, 30 min; active compounds read low; AID 1259400, 2018; Relaxin receptor 1 (Homo sapiens), Q9HBX9;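 active = activity change of -60% or lower, but not beyond a set lower limit; inconclusive = change between -60% and -40%, or beyond the set limit; inactive = change above -40%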; note: % is set by controls: 0 for no effect and ±100 for the full control effect
Starred values were filed as active, the others as inactive; i = inactive; ? = inconclusive; · = no result shown; ! = repeats disagree; [ ] = dose if it differs, or a comment.

SMILES	gsp agonist	Akt phos inh	RXFP1 agonist	gsp antag	RXFP1 antag
O=C(NCCc1ccc(Cl)cc1)c1ccc(CS(=O)Cc2cccc(Cl)c2)o1 (stereo not given)	·	·	0%	·	2
O=C(Nc1nccs1)c1cccc(N2C(=O)c3cccc4c([N+](=O)[O-])ccc(c34)C2=O)c1	?	-109%*	3%	-1%	-7
Cc1ccc(-c2cc(C(=O)NCc3cnn(C)c3C)c3cc(Br)ccc3n2)cc1	?	i	28µM*!	5%	7
COc1cccc(NC(=O)CSc2nc3cc(OC)c(OC)cc3c3nc(-c4ccccc4)nn23)c1	·	·	14%	·	·
CC1=CC2C(C(O)CC3(C)C2CC(C)C32OCOC23COCO3)C2(C)C/C(=C\O)C(=O)C=C12 (stereo not given)	-12%	i	·	?	-76*
CN(C)CC(CCC(CN(C)C)C(=O)c1ccccc1)C(=O)c1ccccc1 (stereo not given)	-1%[15.4 µM]	i	1%	27%	-76*
S=c1c2c(nc3nc[nH]n13)CCC2	9%	i	0%	5%	-1
COC(=O)c1ccccc1N=Nc1c(N)[nH][nH]c1=O	20%	i	-5%	40µM*	?
CCc1ccc(C(C)NC(=O)/C(C#N)=C\c2cn[nH]c2-c2ccccc2)cc1 (stereo not given)	14%	-83%*	-2%	-8%	-3
O=c1oc2ccccc2c(NC2CCCCC2)c1NS(=O)(=O)c1ccc(F)c(Cl)c1	?	i	1%	-29%	-63*
CCC(=O)c1ccc(OCC(=O)Nc2cccc(S(=O)(=O)N(C)c3ccccc3)c2)cc1	-3%	i	-1%	28µM*	10
CCOc1cc(C(=S)N2CCN(C)CC2)ccc1OCC(=O)N1CCOCC1	9%	-112%*	2%	-6%	4
CSc1nc(C)c2c(n1)N(c1ccc(F)cc1)CC2	3%	-111%*	6%	23%	-6
O=C1/C(=C\c2ccco2)SC(=S)N1Cc1ccccc1	6%	i	0%	-10%	-37
Cc1ccccc1-c1nc(CN2CCC(C(=O)NCC3CCCO3)CC2)c(C)o1 (stereo not given)	-3%	-119%*	2%	8%	-3
COc1cccc(C(=O)Nc2cccc(C(=O)OCc3cc(=O)n4c(C)csc4n3)c2)c1	·	·	?	·	-8
Cc1ccc(NC(=O)c2ccc(F)c(S(=O)(=O)NCCc3ccccc3)c2)cc1F	·	·	5%	·	-21
Cc1ccc(S(=O)(=O)N2CCCC(C)C2)cc1 (stereo not given)	-14%	i	0%	-3%	-4
CCCNC(=O)c1cnc2c(-c3ccc(OCC)c(OCC)c3)c(C)nn2c1-c1ccccc1	·	·	1%	·	-9
CCOC(=O)c1c(C)n(-c2ccccc2)c2ccc(OC(=O)c3ccccc3NC(=O)C(C)C)cc12	·	·	-1%	·	-32
O=c1[nH]c(SCc2ccc(Cl)cc2)nc2ccsc12	-24%	i	0%	-2%	5
Cc1cc(/C=N/NC(N)=S)c(C)n1-c1ccc(Cl)c(Cl)c1	-2%[15.4 µM]	i	3%	17%	-105*
O=C(CS(=O)(=O)c1ccccc1)c1cc2ccccc2oc1=O	-49%	i	0%	-11%	-29
C[N+]1(CC(=O)NNc2c3ccccc3nc3ccccc23)CCOCC1	·	·	5%	·	·
N#CC(C(=O)NCc1ccccc1)c1nc2ccccc2nc1N1CCCC1 (stereo not given)	?	-84%*	6%	10%	-1
SMILES	gsp agonist	Akt phos inh	RXFP1 agonist	gsp antag	RXFP1 antag
CS(=O)(=O)c1ccccc1-c1nnc(NC(=O)c2cccc(N3C(=O)CCC3=O)c2)o1	-14%[15.4 µM]	i	0%	7%	-76*
Cc1ccc2c(c1)[nH]c1c(N3CCN(Cc4ccccc4)CC3)ncnc12	0%	i	1%	?	-32
O=C(C1CCCCC1)N(Cc1cccnc1)c1nc2ccc(Cl)cc2s1	·	·	-2%	·	-14
COC(=O)c1ccc(NC(=O)N2CCOCC2)cc1	1%	-121%*	2%	2%	2
Cc1c(C(=O)N(C)c2cccc(C(F)(F)F)c2)sc2nc3n(c(=O)c12)CCCCC3	·	·	17%	·	-22
CCn1c2ccccc2c2cc(/C=N/NC(=O)c3ccc(O)cc3)ccc21	-21%[15.4 µM]	i	0%	28µM*	-23
Cn1c(-c2ccc([N+](=O)[O-])cc2)nc2ccccc21	2.2µM*	i	?	13%	12
CCc1cccc(NC(=O)c2cc3c(=O)oc4ccc(C)cc4c3s2)c1	·	·	30%	·	·
COc1ccc(NC(=O)c2nc(S(=O)(=O)Cc3cccc(C)c3)ncc2Cl)c(OC)c1	0%	i	0%	?	-1
O=Cc1ccc(O)c(O)c1O	·	·	·	·	-5
COc1ccc(S(=O)(=O)c2c(Nc3ccc(C)cc3C)sc(C(=O)c3ccc(F)cc3)c2N)cc1	·	·	3%	·	4
COc1ccccc1NC(=O)c1ccc(-c2nn(C)c(=O)c3ccccc23)cc1	1%[15.4 µM]	i	0%	40µM*	-34
CCOc1ccc(CCNC(=O)C2CCC(=O)N2CCc2ccccc2)cc1OCC (stereo not given)	11%	-82%*	1%	-9%	5
COc1cc2c(cc1NC(=O)CN(C)Cc1ccc(OC)c(OC)c1)oc1ccccc12	5%	i	1%	40µM*	-7
CN1CCN(C(=O)CCC(=O)O)CC1	?	i	0%	11%	2
CCn1c(SCc2ccc(C(=O)Nc3nccs3)cc2)nnc1-c1ccc(NC(C)=O)cc1	4%	-107%*	-1%	-5%	-26
COc1ccc(OC)c(C2CC(=O)N(c3cccc(C)c3)C3=C2C(=O)OC3)c1 (stereo not given)	·	·	1%	·	-11
Cc1nn(CCCC(=O)NCc2ccccc2)c(=O)c2nccn12	?	i	28µM*	9%	20
CC(C)NC(=O)C1CCN(C(=O)c2cc3sccc3n2Cc2ccc(F)cc2)CC1	2%	i	1%	32µM*	-10
O=C(N/N=C/c1ccc(Br)cc1)c1ccc(F)cc1	-1%	i	-2%	2%	-2
Cc1ccc(NC(=O)CC2CS(=O)(=O)CC2CC(=O)Nc2ccc(C)c(C)c2)cc1C (stereo not given)	23%	-121%*	3%	6%	-2
